Where a name gives a salt, the structure may show the parent alone.
How the values were obtained:
Conditions in all cases: incubation time: 27 h, anaerobic, 37 °C;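 for the amine columns active = adjusted P below 0.05 in both replicates with a change the same way and a mean fold change under 0.8 or over 1.25; inactive = the rest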
[1] = tested on: Clostridium sporogenes DSM 1664; assay: growth (OD595) fold change vs plate DMSO controls (fold change (ratio)); higher = more growth
Procedure, shortened: (§1)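 Absorbance at 595 nm was read after shaking the anaerobic mGAM cultures, which had grown in 96-well plates for 27 h at 37 °C. After blank subtraction and background correction against 20 µM compound solutions in water, a calibration factor of 5 gave OD values. Growth is the fold change against the median of the plate's DMSO controls. Values are the mean of 2 biological replicates, with fold changes above 1.5 set to NA.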

Escherichia coli IAI1 [2] = assay: as above
Procedure, shortened: as §1

[3] = tested on: Klebsiella aerogenes DSM 30053; assay: as above
Procedure, shortened: as §1

[4] = tested on: Ruminococcus gnavus DSM 108212; assay: as above
Procedure, shortened: as §1

[5] = tested on: Klebsiella aerogenes DSM 30053; assay: fold change of Histamine concentration vs plate DMSO controls (fold change (ratio)); higher = more amine produced, active = hit call of the paper (significant change in both replicates, either direction)
Procedure, shortened: (§2)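 Extracts of whole anaerobic mGAM cultures were analysed for amines by LC–triple-quadrupole MS with dynamic MRM and external calibration curves, with drift corrected within batch. Four gut strains were grown at 37 °C for 27 h in 80 µL wells with compounds at 20 µM final, sweeteners at 50 µM final. Each value expresses fold change over plate DMSO controls. The average of 2 biological replicates is shown.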

[6] = tested on: Clostridium sporogenes DSM 1664; assay: fold change of Tryptamine concentration vs plate DMSO controls (fold change (ratio)); higher = more amine produced, active = hit call of the paper (significant change in both replicates, either direction)
Procedure, shortened: as §2

[7] = tested on: Ruminococcus gnavus DSM 108212; assay: as above
Procedure, shortened: as §2

Escherichia coli IAI1 [8] = assay: fold change of Putrescine concentration vs plate DMSO controls (fold change (ratio)); higher = more amine produced, active = hit call of the paper (significant change in both replicates, either direction)
Procedure, shortened: as §2

[9] = tested on: Klebsiella aerogenes DSM 30053; assay: as above
Procedure, shortened: as §2

Escherichia coli IAI1 [10] = assay: fold change of Cadaverine concentration vs plate DMSO controls (fold change (ratio)); higher = more amine produced, active = hit call of the paper (significant change in both replicates, either direction)
Procedure, shortened: as §2

[11] = tested on: Klebsiella aerogenes DSM 30053; assay: as above
Procedure, shortened: as §2

[12] = tested on: Ruminococcus gnavus DSM 108212; assay: fold change of 2-Phenylethylamine concentration vs plate DMSO controls (fold change (ratio)); higher = more amine produced, active = hit call of the paper (significant change in both replicates, either direction)
Procedure, shortened: as §2

Structure (SMILES)	growth [1]	growth (Escherichia coli IAI1 [2])	growth [3]	growth [4]	fold change of Histamine concentration [5]	fold change of Tryptamine concentration [6]	fold change of Tryptamine concentration [7]	fold change of Putrescine concentration (Escherichia coli IAI1 [8])	fold change of Putrescine concentration [9]	fold change of Cadaverine concentration (Escherichia coli IAI1 [10])	fold change of Cadaverine concentration [11]	fold change of 2-Phenylethylamine concentration [12]
CN(C)CCC(c1ccc(Cl)cc1)c1ccccn1 (configuration not stated) [Chlorpheniramine maleate] (20 µM)	0.73	0.712	0.719	0.699	0.983 (inactive)	1.05 (inactive)	1.03 (inactive)	0.846 (inactive)	0.989 (inactive)	1.43 (active)	1 (inactive)	1.02 (inactive)
Cc1ccc2c(c1)c1c3n2CCNC3CCC1 (configuration not stated) [Pirlindole mesylate] (20 µM)	0.975	1.06	0.98	1	0.963 (inactive)	0.987 (inactive)	1.05 (inactive)	1.06 (inactive)	1 (inactive)	1.01 (inactive)	1 (inactive)	1.08 (inactive)
CCN1CCCC1CNC(=O)c1cc(S(N)(=O)=O)ccc1OC (configuration not stated) [Sulpiride] (20 µM)	0.968	1	0.981	1.18	1.05 (inactive)	0.949 (inactive)	1.03 (inactive)	0.997 (inactive)	1.02 (inactive)	1.03 (inactive)	0.991 (inactive)	1.06 (inactive)
Cc1ccc(-c2ncc(Cl)cc2-c2ccc(S(C)(=O)=O)cc2)cn1 [Etoricoxib] (20 µM)	1.04	1.02	1.14	0.73	0.814 (inactive)	1.16 (inactive)	1.1 (inactive)	1.05 (inactive)	0.959 (inactive)	0.905 (inactive)	1.03 (inactive)	1.19 (inactive)
CCOC(N)=O [Urethane] (20 µM)	0.952	1.05	1.04	1.08	1.03 (inactive)	0.944 (inactive)	0.961 (inactive)	1.02 (inactive)	1.05 (inactive)	1.03 (inactive)	1.03 (inactive)	0.926 (inactive)
O=C(CO)[C@@H](O)[C@H](O)[C@H](O)CO [D(-) Fructose] (50 µM)	1.01	1.02	0.988	0.986	0.994 (inactive)	0.929 (inactive)	0.925 (inactive)	1.04 (inactive)	0.987 (inactive)	1.07 (inactive)	0.981 (inactive)	0.919 (inactive)
O=C(NC1CCN(CCCCC2(C(=O)NCC(F)(F)F)c3ccccc3-c3ccccc32)CC1)c1ccccc1-c1ccc(C(F)(F)F)cc1 [Lomitapide] (20 µM)	1.1	1	1.06	1.07	0.938 (inactive)	1.01 (inactive)	0.709 (active)	1.02 (inactive)	1.01 (inactive)	1.04 (inactive)	1.01 (inactive)	0.847 (inactive)
CC(C)Cc1ccc(CC(=O)O)cc1 [Ibufenac] (20 µM)	1.08	1.1	1.06	1.24	0.908 (inactive)	1.04 (inactive)	1 (inactive)	1.06 (inactive)	1.01 (inactive)	0.994 (inactive)	1.01 (inactive)	0.976 (inactive)
CCCOc1ccccc1-c1nc2[nH]nnc2c(=O)[nH]1 [Zaprinast] (20 µM)	1.03	0.972	1	1.2	0.988 (inactive)	1.01 (inactive)	1.01 (inactive)	0.969 (inactive)	1 (inactive)	0.974 (inactive)	1 (inactive)	1.06 (inactive)
CCCCOCCOCCOCc1cc2c(cc1CCC)OCO2 [Piperonyl butoxide] (20 µM)	1.04	1.09	1.09	1.06	0.916 (inactive)	1.04 (inactive)	1.07 (inactive)	0.998 (inactive)	0.999 (inactive)	0.972 (inactive)	1.02 (inactive)	1.17 (inactive)
CCN[C@@H]1C[C@H](N)[C@@H](O[C@H]2OC(CN)=CC[C@H]2N)[C@H](O)[C@H]1O[C@H]1OC[C@](C)(O)[C@H](NC)[C@H]1O [Netilmicin sulfate] (20 µM)	0.949	0.93	0.898	0.912	0.845 (inactive)	1.02 (inactive)	0.901 (inactive)	0.947 (inactive)	0.995 (inactive)	0.982 (inactive)	0.993 (inactive)	0.948 (inactive)
